Compound activity as filed in PubChem.
HT1080-NT tox – kills 2HG-producing HT-1080-NT fibrosarcoma cells; HT-1080-NT fibrosarcoma viability, CellTiter-Glo ATP luminescence, 48 h; Potency, µM (top dose mostly 46.1 µM), inactives show at the top dose activity, negative = less viability, actives largely listed as cytotoxic; hit rate 1.6% among 360,000;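 also: NT is the 2HG producing partner of a matched IDH1 knockdown line; potency is read from the fitted curve at half-maximal effect; 0% = DMSO-treated cells and -100% = media-only wells without cells; nearly all actives have a fitted effect of over 55% in size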
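Read-out is CellTiter-Glo luminescence after 10 minutes at room temperature, following 48 hours' compound treatment of HT-1080-NT cells (750 cells/well, RPMI, 5% FBS, 37 degrees C).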
IL1B secr inh – blocks inflammasome-driven IL-1 beta release; AID 743279; activity change, % at 57.5 µM; hit rate 4.7% among 360,000; THP-1 LPS/ATP IL-1B secretion, AlphaLISA, 16 h; hits give low values; in the data active = activity change below about -50%; inconclusive = mostly about -30% to -49%
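Secreted IL-1B measured by AlphaLISA bead assay after 16 h compound exposure of THP-1 cells; compounds (final up to 57.5 uM) added 1 h before LPS (250 ng/mL) and ATP (1.25 mM) stimulation; lower signal means less secretion.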
TDP1 cell CPT – growth inhibition of DT40 Tdp1-/-;hTDP1 cells with camptothecin (screen for TDP1 inhibitors) | chicken DT40 Tdp1-/-;hTDP1 cells + 20 nM CPT, ATP luminescence, 48 h | Potency, µM (top dose mostly 46.2 µM), inactives show at the top dose activity change, negative = growth inhibition, actives largely listed as inhibitors | hit rate 12% among 420,000 | AID 686979; also: potency is read from the fitted curve at half-maximal effect; nearly all actives have a fitted effect of over 55% in size
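Chicken DT40 Tdp1-/- cells complemented with human TDP1, 400 cells/well, exposed to compounds plus 20 nM camptothecin for at least 48 h at 37 C; viability read as ATP content by CellTiter-Glo luminescence.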
HT1080 IDH1KD tx – toxicity to HT-1080 IDH1 knockdown cells (counter line) | HT-1080 IDH1 knockdown viability, ATP luminescence, 48 h | Potency, µM (doses to about 46.1 µM), for inactives: top-dose activity, negative = toxicity, most hits filed as cytotoxic | hit rate 2% among 360,000;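 also: potency is read from the fitted curve at half-maximal effect; 0% = DMSO wells and -100% = cell-free medium wells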
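Assay cells: HT-1080 with IDH1 knockdown, 750 per well, RPMI/5% FBS. Exposure: 48 h at 37 °C following 2 h pre-incubation. Read: CellTiter-Glo luminescence; fitted concentration-response, curve class assigned.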
DT40 TDP1 no CPT – qHTS for Inhibitors of human tyrosyl-DNA phosphodiesterase 1 (TDP1): qHTS in cells in absence of CPT. DT40 Tdp1-/- hTDP1 cells, no CPT, ATP luminescence, 48 h. Potency, µM (top dose mostly 46.2 µM), inactives show top-dose activity change, negative = growth inhibition, usual class: inhibitors. hit rate 15% among 420,000. AID 686978, 2013; also: potency is read from the fitted curve at half-maximal effect; nearly all actives have a fitted effect of over 55% in size
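Chicken DT40 Tdp1-/- cells complemented with human TDP1, screened without camptothecin (DMSO vehicle only), 400 cells/well. Compounds pin-transferred, cells incubated at 37 °C for at least 48 hr. Growth read as ATP-dependent luminescence (CellTiter-Glo, 30 min at RT).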
The depositor's hits bear a star; u = inconclusive; x = not tested or not shown; [ ] = remark or other dose. In the library only some 19% were active in any assay of this set; here they are far more common. Unless noted, calls follow the shape of the dose curve; as a rule, active = well fitted curve in the direction sought with a large enough effect; inconclusive = small, poorly fitted or top-dose-only effect, or another doubt; inactive = no such curve, though single readings can be large; an effect the other way counts as inactive or inconclusive. Unless noted, % is scaled to controls: 0 for no effect and ±100 for the full control effect.

SMILES | HT1080-NT tox | IL1B secr inh | TDP1 cell CPT | HT1080 IDH1KD tx | DT40 TDP1 no CPT
CCOC(=O)C1CCN(S(=O)(=O)c2c[nH]c(=O)[nH]c2=O)CC1 | 20.4% | -6.7 | -13.1% | -1.9% | 5.2%
O=C(c1ccco1)N1CCN(c2ccc(Cl)c(Cl)c2)CC1 | -4.3% | u | 20.6µM* | -12.1% | 14.6µM*
COC(=O)c1ccccc1OCCCN(C)C | 4.9% | 26.0 | 3.2% | -5.4% | -27.7%
O=C(Nc1ccccn1)c1ccc2c(c1)OCCO2 | -16.6% | -22.9 | u | -28.0% | u
CCc1ccc(C2c3c(-c4ccccc4O)n[nH]c3C(=O)N2Cc2cccnc2)cc1 (configuration not stated) | x | x | 16.4µM* | x | u
COc1ccc2cnnc(SCC(=O)Nc3ccccc3)c2c1OC | -0.5% | -58.1* | -27.9% | -0.1% | u
CC(C)C[C@H]1CN=C(Nc2ccccc2)N1CCCC1CCCCC1 | -19.0% | -63.1* | u | -23.4% | 18.4µM*
COc1ccc(N2CC(C)Cn3c2nc2c3c(=O)n(Cc3ccc(F)cc3)c(=O)n2C)c(OC)c1 (configuration not stated) | -0.2% | -5.1 | u | -3.1% | u
COc1ccc(-c2ccc(-c3nc4c(c(=O)[nH]c(=O)n4Cc4ccccc4)n3C)o2)c([N+](=O)[O-])c1 | -1.3% | -1.4 | u | -0.2% | 25.9µM*
O=C(O)c1ccccc1C(=O)c1ccc(-c2ccccc2)cc1 | 0.4% | -13.0 | -17.0% | 12.0% | 9.0%
CC(C)C[C@@H](CNCC(=O)[C@H](Cc1c[nH]c2ccccc12)NC(=O)c1[nH]cnc1C(=O)N[C@@H](C)CN)NC(=O)c1nc[nH]c1C(=O)N[C@@H](C)C(=O)O | 2.6% | 35.5 | 5.1% | -2.8% | -14.3%
CC1CCN(S(=O)(=O)c2ccc(NC(=O)C3CSC4(C)CCC(=O)N34)cc2)CC1 (configuration not stated) | 7.7% | -5.8 | u | -4.8% | 10.3µM*
O=C(Cn1c(=S)[nH]c2ccccc2c1=O)N1CCN(c2ccc(F)cc2)CC1 | -1.9% | -8.2 | -29.8% | -2.9% | u
Cc1cc(C)cc(Cn2cc(CN3CC(N4CCN(Cc5ccccc5F)CC4)CS3(=O)=O)nn2)c1 (configuration not stated) | 6.0% | 13.5 | u | -29.5% | u
O=C(Cn1ccn(-c2cccc(Cl)c2)c(=O)c1=O)NCCc1ccccc1 | x | x | 0.7% | x | -0.1%
CCOC(=O)Nc1ccc2c(c1)N(C(=O)CCN1CCN(C)CC1)c1ccccc1S2 | -15.9% | -5.2 | u | -9.8% | -28.2%
CC1(C(=O)Nc2nccs2)CCN1C(=O)C1(c2ccccc2)CC1 (configuration not stated) | 22.2% | -11.8 | -23.7% | 25.2% | -25.8%
CCOC(=O)c1cc2c(=O)n3ccccc3nc2n(CC2CCCO2)c1=NC(=O)c1ccc(OC)cc1OC (configuration not stated) | x | x | u | x | 16.4µM*
COc1cc(CN2CC(=O)N(c3ccccc3Cl)C2=S)cc(OC)c1OC | -5.5% | -13.9 | 18.4µM* | -19.7% | u
CC(=O)c1ccccc1NC(=O)COC(=O)/C=C/c1ccc(OC(F)F)cc1 | -1.7% | 12.8 | -4.4% | -1.7% | -10.6%
CCN(Cc1ccccc1)C(=O)Cn1c(=O)n(-c2cccc(C)c2)c(=O)c2c1c1cc(OC)ccc1n2C | x | x | 11.6µM* | x | 16.4µM*
COc1ccc(NC(=O)CSc2ccc(-c3cccnc3)nn2)c(OC)c1 | 7.3% | -17.0 | -14.6% | 10.1% | -29.6%
CCCCCNC(=O)C(c1cccc2ccccc12)n1c(=O)c(-c2cc3ccccc3[nH]2)nc2ccccc21 (configuration not stated) | -8.0% | 58.0 | u | -14.0% | u
COc1ccc(-c2cc3nc(-c4ccccc4)cc(N4CCN(C(C)=O)CC4)n3n2)cc1 | u | -5.0 | 1.1% | 16.4µM* | 2.59µM*
Nc1ncnc2c1ccn2[C@H]1CN(Cc2ccc3c(c2)OCO3)C[C@@H](CO)O1 | u | u | u | -0.2% | 13µM*
SMILES | HT1080-NT tox | IL1B secr inh | TDP1 cell CPT | HT1080 IDH1KD tx | DT40 TDP1 no CPT
COC(=O)c1ccc(NC(=O)CN(C)Cc2cccc(F)c2)cc1 | -3.7% | -105.4* | -18.9% | 2.6% | 13µM*
Cc1ccc(Nc2nnc(SCc3nc4ccccc4c(=O)[nH]3)s2)cc1 | 0.2% | 79.8 | -28.7% | -11.7% | -22.6%
COc1ncnc2c1ncn2CCCN1CCN(C(=O)C2CC2)CC1 | 5.6% | -0.6 | -7.4% | 3.8% | 7.6%
NC(=O)C1(NC2CCCCC2)CCN(Cc2ccccc2)CC1 | -1.5% | -27.9 | -7.0% | -9.8% | -11.1%
C=CCNC(=O)c1ccc(N(Cc2ccc(Cl)cc2)S(C)(=O)=O)cc1 | 7.5% | -3.0 | -2.7% | 5.4% | 12.2%
CCOc1ccc(/C=C2\SC(N3CCCCC3)=NC2=O)cc1 | -3.9% | 10.6 | 6.51µM* | -0.2% | 2.91µM*
O=c1oc(=S)oc2c1[C@H](c1ccc(Cl)cc1)O[C@H](C1CC1)C2 | 15.1% | 16.8 | -3.4% | 12.7% | -13.6%
COc1ccc(OC)c(NC(=O)C2(C)CCN2Cc2ccsc2)c1 (configuration not stated) | 13.6% | -9.4 | 16.4µM* | 12.4% | 11.6µM*
O=C(CSc1nnc(-c2ccccc2)c(-c2ccccc2)n1)NCc1ccco1 | -29.6% | -6.3 | u | u | 23.1µM*
Cc1nc(C(=O)N(Cc2cc3ccc(F)cc3nc2N2CCC(O)CC2)CC2CCCO2)cs1 (configuration not stated) | x | x | -10.8% | x | -25.1%
O=S(=O)(c1ccccc1)N1CCC(O)(CSc2ccccc2)CC1 | 23.1µM* | -23.2 | -5.1% | -24.5% | -18.0%
CCOc1cc(/C=N/NC(=O)c2cc(C)n(-c3ccc(F)cc3)c2C)ccc1O | 24.3% | 11.0 | 16.4µM* | -12.4% | 20.6µM*
Cc1c(Cl)cccc1NC(=O)CNC(=O)CCCc1nc2ccccc2c(=O)[nH]1 | -1.2% | -4.5 | -18.5% | -1.6% | -15.0%
Cc1cccc(CNC(=O)c2cnn(-c3ncc(C)c(-c4cccs4)n3)c2C2CC2)n1 | x | x | -4.8%[9.04 µM] | x | -24.1%
O=C(/C=C/c1ccc([N+](=O)[O-])cc1)c1cccnc1 | -7.9% | -13.6 | 14.6µM* | u | u
O=C(NCc1cccs1)c1ccccc1[N+](=O)[O-] | 13.7% | 10.0 | 5.3% | 3.5% | 4.3%
CC1(C)CC2(C)OC2C2(C1)N=NC(=Nc1ccccc1)O2 (configuration not stated) | 9.2µM* | -99.2* | 4.11µM* | u | 4.11µM*
O=[N+]([O-])c1cc(C(F)(F)F)ccc1NCC1CCCO1 (configuration not stated) | 9.5% | -0.9 | u | 0.8% | u
Cc1cc(C)c(S(=O)(=O)NCc2cccs2)cc1C | -19.4% | 29.7 | 6.1% | -12.2% | -3.2%
